DT40 TDP1 no CPT = qHTS for Inhibitors of human tyrosyl-DNA phosphodiesterase 1 (TDP1): qHTS in cells in absence of CPT. Potency, µM (highest dose often 46.2 µM), most hits filed as inhibitors. 15% of 420,000 active. DT40 Tdp1-/- hTDP1 cells, no CPT, ATP luminescence, 48 h. AID 686978, 2013; further: nearly all actives have a fitted effect of over 55% in size
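Luminescent ATP content (CellTiter-Glo) served as the growth readout. Knockout chicken DT40 cells expressing human TDP1 were exposed to compounds without camptothecin for a minimum 48 hr at 37 °C.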
HT1080-NT tox = qHTS for induction of synthetic lethality in tumor cells producing 2HG: qHTS for the HT-1080-NT fibrosarcoma cell line; Potency, µM (series often up to 46.1 µM), actives largely listed as cytotoxic; HT-1080-NT fibrosarcoma viability, CellTiter-Glo ATP luminescence, 48 h; 1.6% of 360,000 active;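 further: NT is the 2HG producing partner of a matched IDH1 knockdown line; nearly all actives have a fitted effect of over 55% in size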
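Compounds were tested in concentration-response format on HT-1080-NT cells for 48 hours at 37 degrees C. Cell viability came from CellTiter-Glo luminescence; curves were classified by r2, response magnitude and activity.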
TGFb SMAD3 inh = qHTS for Inhibitors of TGF-b; HepG2 CAGA-GFP TGF-b/SMAD3 reporter, GFP fluorescence, 18 h; TGF-beta stimulated, 500 pg/mL final; Potency, µM (series often up to 46.1 µM), most hits filed as inhibitors; 1.2% of 410,000 active; further: nearly all actives have a fitted effect of over 65% in size
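TGF-beta reporter screen: HEPG2 CAGA-GFP, 1% FBS, 500 pg/mL TGF-beta final, 18 h; per-cell GFP summed per well; curves fitted and categorized by class.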
HepG2 tox = qHTS for Inhibitors of TGF-b: Cytotox Counterscreen | AID 588856, 2011 | Potency, µM (titrated, usually from 46.1 µM), usual class: cytotoxic | 0.76% of 410,000 active | HepG2 CAGA-GFP viability, ATP luminescence, 18 h
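CellTiter-Glo luminescence gave cytotoxicity after 18 hours at 37 degrees C. The cells were HepG2 CAGA-GFP in 1% FBS DMEM, stimulated with 500 pg/mL TGF-beta after compound addition. %Activity was normalised to no-cell wells (complete cell-killing) and DMSO (no toxicity), and curves were fitted and classified.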
HT1080 IDH1KD tx = qHTS for induction of synthetic lethality in tumor cells producing 2HG: qHTS for the HT-1080-IDH1KD cell line | Potency, µM (doses to about 46.1 µM), actives largely listed as cytotoxic | AID 686971, 2013 | HT-1080 IDH1 knockdown viability, ATP luminescence, 48 h | 2% of 360,000 active
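% activity derives from luminescence (CellTiter-Glo), normalised to DMSO and no-cell wells. HT-1080-IDH1KD cells, 750/well, had 48 h compound exposure at 37 °C.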
DT40 TDP1 CPT = qHTS for Inhibitors of human tyrosyl-DNA phosphodiesterase 1 (TDP1): qHTS in cells in presence of CPT; chicken DT40 Tdp1-/-;hTDP1 cells + 20 nM CPT, ATP luminescence, 48 h; Potency, µM (titrated, usually from 46.2 µM), actives largely listed as inhibitors; 12% of 420,000 active; AID 686979, 2013; further: nearly all actives have a fitted effect of over 55% in size
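Chicken DT40 Tdp1-/- cells complemented with human TDP1, 400 cells/well, exposed to compounds plus 20 nM camptothecin for at least 48 h at 37 C; viability read as ATP content by CellTiter-Glo luminescence.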
Hits are given with their value; - = inactive; ? = inconclusive; . = not tested or not shown; [ ] = dose if it differs, or a comment. The list is not random: actives were taken first. Their share in the collection is about 17%. The call rests on the fitted dose curve; in most records, active means well fitted curve in the direction sought with a large enough effect; inconclusive means small, poorly fitted or top-dose-only effect, or another doubt; inactive means no such curve, though single readings can be large; an effect the other way counts as inactive or inconclusive.

SMILES	DT40 TDP1 no CPT	HT1080-NT tox	TGFb SMAD3 inh	HepG2 tox	HT1080 IDH1KD tx	DT40 TDP1 CPT
Cc1ccc(-n2c(O)c(C=NC3CCS(=O)(=O)C3)c3ccccc3c2=O)cc1C (centres undefined)	18µM	-	-	-	-	10µM
O=C(COc1ccc2ccccc2c1)NCCn1ccc2ccccc21	21µM	-	-	-	-	?
CC1CCCN(C(=O)CCc2nnc(-c3ccc4c(c3)OCO4)o2)C1 (centres undefined)	-	-	-	-	-	-
CCc1ccc(NC(=O)[C@H](C)NC(=O)C2CCN(C(=O)[C@@H](N)Cc3ccccc3)CC2)cc1	16µM	-	-	-	-	?
C=CC[C@H](CC(=O)NCCO)C(=O)NCCOC(=O)[C@@H](CC=C)Cc1ccc(F)cc1	-	-	-	-	-	-
O=C(NC1CCCCC1)c1nc(-c2c(F)cccc2F)oc1-c1ccccc1	25.9µM	-	.	.	-	23.1µM
CCCC(=O)Nc1cc(C)c2c(=O)oc3ccccc3c2n1	?	-	-	-	-	?
Cc1cc(C)c(S(=O)(=O)NC2CCN(Cc3ccccc3)CC2)c(C)c1	?	-	?	-	-	?
CC1(C)CC(=O)c2cnc3c(C#N)cnn3c2C1	-	-	-	-	-	-
CCCN(C(=O)c1cc2c(=O)oc3ccccc3c2s1)c1ccc(CC)cc1	-	.	-	-	.	-
Cc1ccc(C2=CC(c3ccc(N(C)C)cc3)n3nnnc3N2)cc1 (centres undefined)	21µM	-	-	-	-	18µM
COc1ccc(OC2C(=O)N(Cc3ccc(F)cc3)C2c2cc(OC)c(OC)c(OC)c2)cc1 (centres undefined)	23.1µM	-	-	-	-	?
COc1ccc(OC)c(/C=N/NC(=O)C(=O)N2CCCC2)c1	?	-	-	-	-	?
COc1cc(CCC(=O)NCc2ccc(F)cc2)cc(OC)c1OC	-	-	-	-	-	-
Cc1ccc(C(=O)N2[C@@H]3CN(C)C(=O)[C@@]2(Cc2ccccc2)[C@H]2C(=O)N(Cc4ccccc4)C(=O)[C@@H]32)cc1	?	-	-	-	-	0.0052µM
CC(C)C1C(=O)N(Cc2cn(Cc3ccco3)nn2)CCS(=O)(=O)N1Cc1ccc(-c2ccncc2)cc1 (centres undefined)	-	-	-	-	-	-
COc1cccc(/C=N/NC(=O)c2ccc(=O)n(C)c2)c1OC	-	-	-	-	-	-
O=c1c(O)cccc2cc(O)c(O)c(O)c12	20.6µM	?	?	-	-	?
COC(=O)c1c(-c2ccc(Cl)cc2)noc1N1CCN(c2cccc(OC)c2)CC1	5.8µM	.	-	-	.	16µM
CCOc1ccccc1C(=O)OCC(=O)Nc1cc(S(=O)(=O)N2CCOCC2)ccc1C	-	-	-	-	-	-
COc1ccc(CCNC(=O)CN(C)S(=O)(=O)c2cccs2)cc1	-	-	-	-	-	-
O=C(N[C@@H](Cc1ccccc1)C(=O)OCC(=O)N1CCOCC1)c1cccs1	-	-	-	-	-	-
CCc1cccc(NC(=O)CCS(=O)(=O)c2ccc(Br)cc2)c1	29µM	-	-	-	-	23µM
COCCN1Cc2cccc(C(=O)Nc3ccc(C)cc3C)c2C1=O	-	.	-	-	.	-
COc1ccccc1C1OC(=O)CC1C(=O)OC[C@@H]1CCCN2CCCCC12 (some centres undefined)	-[9.04 µM]	.	.	.	.	-[9.04 µM]
SMILES	DT40 TDP1 no CPT	HT1080-NT tox	TGFb SMAD3 inh	HepG2 tox	HT1080 IDH1KD tx	DT40 TDP1 CPT
COc1cc(C=NNc2ccc(S(=O)(=O)Nc3ccccc3C(=O)O)cc2[N+](=O)[O-])ccc1O	-	-	-	-	-	-
Cc1oc2cc(OC(C)C(=O)O)ccc2c(=O)c1Oc1ccccc1 (centres undefined)	-	-	-	-	-	-
O=C(CN1C(=O)NC2(CCCCCCC2)C1=O)Nc1cccc(Br)c1	21µM	-	?	-	-	16µM
O=C(CNC(=O)C1CCCCC1)OCCOc1ccccc1	-	.	-	-	.	-
CN1CCN(C(=O)Cn2c(-c3cccs3)cc3cc(Cl)ccc32)CC1	23µM	.	-	-	.	?
COc1ccc2c(c1OC)C(C1c3c(cc4c(c3OC)OCO4)CCN1C)OC2=O (centres undefined)	?	-	-	-	-	?
Cc1nnc(SCC(=O)NCc2cccc(F)c2)c2nn(-c3ccccc3)c(C)c12	7.3µM	.	?	-	.	8.2µM
COc1ccc(Cc2nnc(N/N=C/c3ccc(O)cc3)[nH]c2=O)cc1OC	0.65µM	?	?	-	?	1µM
C/C(=N\NC(=O)c1c(Cl)c(C)nn1C)c1ccc(NC(=O)c2ccncc2)cc1	18µM	-	-	-	-	?
O=C(Nc1ccc(Oc2ccccc2)cc1)c1csc([C@H]2C[C@H](O)[C@@H](CO)O2)n1	10µM	?	-	-	?	16µM
COc1ncc2nc(-c3cccs3)c(=O)n(CCc3ccccc3)c2n1	-	.	.	.	.	-
Cc1ccnc(NC2c3ccccc3C(=O)N2Cc2ccccc2Cl)c1 (centres undefined)	25.9µM	-	-	-	-	?
Cc1nc2ccccc2c2ncccc12	-	-	-	-	-	-
CN(c1ccccc1)S(=O)(=O)c1cccc(C(=O)NCc2ccccc2)c1	16µM	-	-	-	-	?
CCOc1ccc(C2/C(=C(\O)c3ccc4c(c3)OCCO4)C(=O)C(=O)N2CCN2CCOCC2)cc1OC (centres undefined)	-	-	-	-	-	-
COc1ccc(S(=O)(=O)N2CCOCC2)cc1NC(=O)C1CCCN1C(=O)c1cccs1 (centres undefined)	?	-	-	-	-	0.26µM
O=C(Nc1cccs1)Nc1c(F)c(F)c(F)c(F)c1F	16µM	-	-	-	-	21µM
CC(C)CCCCCCNC(=S)Nc1ccc(S(=O)(=O)N2CCOCC2)cc1	13µM	?	20µM	-	?	16.4µM
Cc1ccc(NC(=O)C2C3CCCC2C3c2ccccc2)cc1 (centres undefined)	-	-	-	-	-	-
O=C(C=Cc1cccnc1)c1ccccc1	5.8µM	?	20µM	-	18µM	5.8µM
Cc1nc(-c2ccc(F)cc2)sc1CCNC(=O)c1ccc(OC(C)C)cc1	?	.	-	-	.	?
